{"source": "PubChem BioAssay (EPA / NIEHS)", "note": "The source made the active and inactive calls. The calls were made as follows: active = hit-call score of the fitted dose curve at least 0.9, where 1 is the maximum; inactive = score below 0.9.", "data": [{"read-out": "ABC Transporter (ABCB1), ABCB1 (gene 5243)", "test": "LTEA_HepaRG_ABCB1: Life Technologies and Expression Analysis (LTEA) Assay for ABC Transporter (ABCB1) using HepaRG (AID 2283460)", "conditions": "mRNA level, 48 h; actives raise or lower the signal", "experimental": "LTEA_HepaRG is a cell based, multiplexed-readout assay that uses HepaRG, a human liver cell line, with measurements taken at 48 hours after chemical dosing on a 96-well plate.LTEA_HepaRG_ABCB1 is one of 102 assay component(s) measured in the LTEA HepaRG cell culture assay. It is a marker of Steatosis/NR mediated transport.Data from the assay component LTEA_HepaRG_ABCB1 was analyzed into 1 endpoint. This assay endpoint, LTEA_HepaRG_ABCB1, was analyzed with bidirectional fitting relative to DMSO as the negative control and baseline of activity. Using a type of inducible reporter, measures of mRNA induction for gain or loss-of-signal activity can be used to understand regulation of transcription factor activity. To generalize the intended target to other relatable targets, this assay endpoint is annotated to the transporter intended target family, where the subfamily is ABC transporter.\nA total of 1060 chemcials from the ToxCast library were tested in eight-point concentration-response experiments. Cell culture and cytotoxicity assays were conducted at Thermo Fisher Scientific's Custom Services facility (Madison, WI). A single lot of human HepaRG cells (Thermo Fisher Scientific, Frederick, MD) was used for the cell culture experiments. 96-well format collagen type I coated plates of human HepaRG cells were prepared using established methods. Briefly, cryopreserved HepaRG cells were thawed, plated at a density of approximately 100,000 cells/well in HepaRG Thaw, Plate, and General Purpose media (HPRG770, Thermo Fisher Scientific), and incubated for 48 hours. 0.5% DMSO was selected as vehicle control to balance the requisite need of DMSO in HepaRG cultures to maintain differentiation (for example, baseline metabolism, proportions of hepatocytes vs. cholangiocytes), while enabling further hepatic receptor pathway activation (for example, PXR and CAR) in response to chemical exposure. 48 hours after plating, the culture medium was replaced with HepaRG Serum-Free Incudtion Media. Cells were exposed to each test chemical in duplicate and maintained in CO2 incubators for another 48 hours. Chemical plates were thawed to room temperature and 200x concentrations of treatment groups were prepared. 8-point conentration-reponse curves were made with the highest exposure at 100 uM, followed by half-log dilutions, all in 0.5% DMSO. Each test plate contained variouse controls, induction positive controls (1mM phenobarbital), cytotoxicity positive controls ([…] aflatoxin B1), vehicle controls (0.5% DMSO), and total lysis controls (0.5% DMSO). Cell morphology images were taken using an Essen IncuCyte FLR automated microscope, with six 96-well plates imaged in about 24 minutes. Images were captured and exported and JPEG files. Spent culture media was transfered to black-well plates for the LDH assay, and remaining media was sorted at -80 C for later use. Cells were treated with RLT buffer and frozen until shipped for gene expression analysis. Total RNA was isolated from the cell suspension in 75 uL of Buffer RLT (Qiagen, Germantown, MD 20874) by Quintiles/Expression Analysis (Durham, NC) using a custom isolation procedure. Total RNA from each plate well was transferred to a preamplification plate. Fluidigm's 96.96 Dynamic ArrayTM (Fluidigm, Amsterdam, the Netherlands) technology was used for gene expression analyses by quantitative reverse transcription polymerase chain reaction (qRT-PCR, performed by Quintiles/Expression Analysis, Durham, NC)89. Standard TaqManTM Assays (Applied Biosystems/ThermoFisher Scientific, Foster City, CA) were used to assess the expression of 93 genes selected based on their selectivity and sensitivity to important hepatic receptors known to be modulated by environmental chemicals; importance in human hepatocyte functionality; and hepatotoxicity. […]", "values": [{"smiles": "Oc1cc(Cl)c(Cl)cc1Cl", "outcome": "inactive"}, {"smiles": "OCCN(CCO)CCO", "outcome": "inactive"}, {"smiles": "COc1ccccc1N", "outcome": "inactive"}, {"smiles": "CCCCCCCCCCCCc1cccc(S(=O)(=O)O)c1", "outcome": "inactive"}, {"smiles": "Clc1cccc(Cl)c1", "outcome": "inactive"}, {"smiles": "Cc1cc(C)cc(C)c1", "outcome": "inactive"}, {"smiles": "CC(C)O.CC(C)O.OCCN(CCO)CCO.OCCN(CCO)CCO.[Ti]", "outcome": "inactive"}, {"smiles": "O=C(N[C@H]1CN2CCC1CC2)c1ccc2c(c1)OCCO2", "outcome": "inactive"}, {"smiles": "O=C(O)C1(c2ccc3c(c2)OC[C@H](Cc2ccc(-c4ccccc4)cc2)[C@H]3O)CCCC1", "outcome": "inactive"}, {"smiles": "CC(C)(C)c1ccccc1O", "outcome": "inactive"}, {"smiles": "Clc1cccc(Cl)c1Cl", "outcome": "inactive"}, {"smiles": "CN(C)C(=S)S", "outcome": "inactive"}, {"smiles": "N#Cc1cccnc1", "outcome": "inactive"}]}]}
